Source: the antibiotic and cytotoxicity screens of Wong et al. (2023)
Out of some 39,000 compounds screened, about 500 (1.3%) were called active. Only a selection was taken, and actives are over-represented in it overall.

What follows are molecules tested on S. aureus RN4220 (assay: growth inhibition call (relative growth <= 0.2)). Conditions: 50 µM.

Row | SMILES | growth inhibition call
1 | COC1(NC(=O)CSCC#N)C(=O)N2C(C(=O)[O-])=C(CSc3nnnn3C)CSC21.[Na+] (stereo not drawn) | active
2 | COc1ccc(S(=O)(=O)Nc2ccc3c(c2)CC(=O)N([C@H](C)CO)C[C@H](C)[C@@H](CN(C)S(=O)(=O)c2cn(C)cn2)O3)cc1 | inactive
3 | C[C@@H]1CN([C@H](C)CO)C(=O)c2cc(NC(=O)Nc3cccc4ccccc34)ccc2O[C@@H]1CN(C)Cc1ccccc1 | inactive
4 | O=C1CN(N=Cc2ccc([N+](=O)[O-])o2)C(=O)N1 | active
5 | C[C@H](CO)N1C[C@H](C)[C@@H](CN(C)C(=O)NC2CCCCC2)OCCCC[C@H](C)Oc2ccc(NC(=O)c3ccncc3)cc2C1=O | inactive
6 | COc1ccc(NC(=O)N(C)C[C@@H]2OCCCC[C@H](C)Oc3ccc(NC(=O)Nc4ccc5c(c4)OCO5)cc3C(=O)N([C@@H](C)CO)C[C@@H]2C)cc1 | inactive
7 | C[C@H]1CN([C@@H](C)CO)C(=O)c2cc(NC(=O)CCCN(C)C)ccc2O[C@@H]1CN(C)C(=O)Nc1ccc(F)cc1 | inactive
8 | NCc1nc(CCc2ccccc2)cs1 | inactive
9 | COc1ccc(S(=O)(=O)Nc2ccc3c(c2)CC(=O)N([C@@H](C)CO)C[C@@H](C)[C@@H](CN(C)C(=O)NC(C)C)O3)cc1 | inactive
10 | C[C@@H]1CCCCO[C@H](CN(C)C(=O)Nc2ccc(C(F)(F)F)cc2)[C@H](C)CN([C@@H](C)CO)C(=O)c2cc(NC(=O)Nc3ccc(C(F)(F)F)cc3)ccc2O1 | inactive
11 | C[C@@H]1CN([C@H](C)CO)C(=O)c2cccc(NC(=O)c3cnccn3)c2O[C@H]1CN(C)S(=O)(=O)c1ccccc1 | inactive
12 | Cc1noc(C)c1S(=O)(=O)N(C)C[C@@H]1OCCCC[C@@H](C)Oc2ccc(NC(=O)Nc3ccc(C(F)(F)F)cc3)cc2C(=O)N([C@@H](C)CO)C[C@@H]1C | inactive
13 | C[C@@H]1CCCCO[C@H](CN(C)C(=O)NC2CCCCC2)[C@@H](C)CN([C@@H](C)CO)C(=O)c2cc(NC(=O)CCC(F)(F)F)ccc2O1 | inactive
14 | C[C@H]1CN([C@@H](C)CO)C(=O)c2cccc(NC(=O)Nc3cccc4ccccc34)c2O[C@@H]1CN(C)C(=O)Nc1cccc2ccccc12 | inactive
15 | O=C(C[C@@H]1CC[C@@H]2[C@H](COC[C@H](O)CN2S(=O)(=O)c2ccc(Cl)cc2)O1)NCC1CCCCC1 | inactive
16 | Cc1noc(C)c1NC(=O)Nc1ccc2c(c1)C(=O)N([C@H](C)CO)C[C@@H](C)[C@H](CN(C)S(=O)(=O)c1cn(C)cn1)O2 | inactive
17 | CC(C)(c1cc(Br)c(O)c(Br)c1)c1cc(Br)c(O)c(Br)c1 | active
18 | CN(C)CCC=C1c2ccccc2COc2ccc(CC(=O)O)cc21.Cl | active
19 | O=C(C[C@@H]1C=C[C@@H](NC(=O)CN2CCOCC2)[C@@H](CO)O1)NCCc1ccncc1 | inactive
20 | Cc1cc(Cl)ccc1OCCN1CCN(C(=O)[C@H]2CC[C@@H](N)C2)CC1 | inactive

Row | SMILES | growth inhibition call
21 | C[C@@H]1CN([C@H](C)CO)S(=O)(=O)c2ccc(C#Cc3ccccc3)cc2O[C@H]1CN(C)C(=O)CN(C)C | inactive
22 | C[C@@H]1CN([C@H](C)CO)C(=O)c2cc(NC(=O)CCCN(C)C)ccc2O[C@H]1CN(C)C(=O)Nc1ccccc1 | inactive
23 | Cc1ccc(S(=O)(=O)Nc2cccc3c2O[C@H](CN(C)S(=O)(=O)c2cn(C)cn2)[C@@H](C)CN([C@H](C)CO)C3=O)cc1 | inactive
24 | CC(C)NC(=O)Nc1cccc2c1O[C@H](CN(C)S(=O)(=O)c1ccc(F)cc1)[C@H](C)CN([C@H](C)CO)C2=O | inactive
25 | O=C(Nc1ccccc1)c1ccccc1 | inactive
26 | C[C@H](CO)N1C[C@H](C)[C@H](CN(C)S(=O)(=O)c2cn(C)cn2)Oc2c(NS(=O)(=O)c3ccc(F)cc3)cccc2C1=O | inactive
27 | O=C(NO)c1cccc(C(=O)N/N=C/c2cc(I)cc(I)c2O)c1 | inactive
28 | COc1cccc(C#Cc2cnc3c(c2)C(=O)N([C@@H](C)CO)C[C@H](C)[C@@H](CN(C)C(=O)C2CCOCC2)O3)c1 | inactive
29 | CCOC(=O)c1cc2c(c(-c3ccccc3)n1)[C@@H](CCO[Si](C)(C)C(C)(C)C)N(S(=O)(=O)C(C)(C)C)C2 | inactive
30 | NCc1ccccc1-n1cccn1 | inactive
31 | COc1ccc(NC(=O)N(C)C[C@H]2Oc3c(NC(=O)Nc4cccc5ccccc45)cccc3C(=O)N([C@@H](C)CO)C[C@@H]2C)cc1 | inactive
32 | C[C@@H]1CCCCO[C@@H](CN(C)C(=O)C2CCCCC2)[C@@H](C)CN([C@H](C)CO)C(=O)c2cc(NC(=O)C3CCCCC3)ccc2O1 | inactive
33 | O=C(NO)c1cn(-c2cccc(C(=O)N3CCC4(CC3)C(=O)NCN4c3ccccc3)c2)nn1 | active
34 | COc1cccc(CNC(=O)c2cc3c(c(-c4cccc(-c5ccncc5)c4)n2)[C@@H](CCO)N([S@](=O)C(C)(C)C)C3)c1 | inactive
35 | CC=C(C(=CC)c1ccc(O)cc1)c1ccc(O)cc1 | active
36 | COc1ccc(C#Cc2ccc3c(c2)[C@]2(C(=O)N3)[C@H](C(=O)O)[C@H]3C(=O)O[C@H](c4ccccc4)[C@H](c4ccccc4)N3[C@@H]2c2ccc(O)cc2)cc1 | inactive
37 | O=C(NC1CCCCCCC1)c1ccccc1-c1ccccc1 | inactive
38 | C[C@@H]1CN([C@H](C)CO)C(=O)c2cccc(NC(=O)Nc3ccc(C(F)(F)F)cc3)c2O[C@@H]1CN(C)C(=O)Nc1ccc2c(c1)OCO2 | inactive
39 | C[C@@H]1CN([C@H](C)CO)C(=O)c2cc(-c3ccncc3)cnc2O[C@H]1CN(C)S(=O)(=O)c1ccccc1 | inactive
